From PubChem BioAssay (Tox21)
The source made the active and inactive calls. The call rests on the fitted dose curve; in most records, active means well fitted curve in the direction sought with a large enough effect in the repeat runs; inconclusive means weak or mixed curves; inactive means flat fitted curve, though single readings scatter.

Assay: qHTS assay to test for compound auto fluorescence at 590 nm (red) in HEK293 cell free culture (AID 720683)
Details: cell-free medium autofluorescence, Ex540/Em590 red; series mostly up to 91.3 µM; fluorescence, % of fluorescent control: at the top concentration
Procedure, shortened: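 Red-channel autofluorescence of compounds in culture medium (DMEM, 10% FBS), no cells, measured at 540/590 nm. Rose Bengal sodium is the reference fluorophore for equivalence.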
On the % scale 0 is the no-effect control and ±100 the full control effect.

Row | SMILES | outcome | fluorescence, % of fluorescent control
1 | CCCCC(CC)COC(=O)C(C#N)=C(c1ccccc1)c1ccccc1 (centres undefined) | inactive | –
2 | O=C(Oc1ccccc1)c1ccccc1 | inactive | –
3 | CC1CCC(C(C)C)C(O)C1 (centres undefined) | inactive | –
4 | CCCCCCCCCCCCOCCO | – | -0.123% (inactive)
5 | O=C(O)[C@H](O)[C@@H](O)[C@H](O)[C@H](O)CO | inactive | –
6 | CCCSc1ccc2nc(NC(=O)OC)[nH]c2c1 | inactive | –
7 | O=C(O)CCCC[C@@H]1SC[C@@H]2NC(=O)N[C@@H]21 | inactive | –
8 | CCc1ccc(CCOc2ccc(CC3SC(=O)NC3=O)cc2)nc1 (centres undefined) | inactive | –
9 | COc1ccc2cc([C@H](C)C(=O)O)ccc2c1 | inactive | –
10 | COCCCOc1ccnc(CS(=O)c2nc3ccccc3[nH]2)c1C (centres undefined) | inactive | –
11 | O=C(O)c1cc(C(=O)O)cc(S(=O)(=O)O)c1 | inactive | –
12 | Cc1ccc2oc(=O)ccc2c1 | inactive | –
13 | Cc1occc(=O)c1O | inactive | –
14 | CCN(CC)c1ccc(C(=O)c2ccccc2C(=O)O)c(O)c1 | inactive | –
15 | CC(c1cc2ccccc2s1)N(O)C(N)=O (centres undefined) | inactive | –
16 | CC(C)c1ccc(S(=O)(=O)O)cc1 | inactive | –
17 | O=C(O)c1ccccc1C(c1ccc(O)cc1)c1ccc(O)cc1 | – | -0.0377% (inactive)
18 | OCc1cccnc1 | inactive | –
19 | COS(C)(=O)=O | inactive | –
20 | CCCCCC/C(C=O)=C\c1ccccc1 | inactive | –

Row | SMILES | outcome | fluorescence, % of fluorescent control
21 | CCCCCC1=CCCC1=O | inactive | –
22 | CCCCCOC(C)=O | inactive | –
23 | C#C[C@]1(O)CC[C@H]2[C@@H]3CCC4=CC(=O)CC[C@@H]4[C@H]3CC[C@@]21C | inactive | –
24 | CCCCC(CC)COC(=O)CCCCC(=O)OCC(CC)CCCC (centres undefined) | inactive | –
25 | COc1ccc(NC(C)=O)cc1N | inactive | –
26 | OC[C@H]1O[C@@](CO)(O[C@H]2O[C@H](CO)[C@@H](O)[C@H](O)[C@H]2O)[C@@H](O)[C@@H]1O | inactive | –
27 | Cc1cccnc1 | inactive | –
28 | NNc1nncc2ccccc12 | inactive | –
29 | CC1=CCC2CC1C2(C)C (centres undefined) | inactive | –
30 | O=C(O)CCCCCCCCCCC(=O)O | inactive | –
31 | CCN(CC)CCCC(C)Nc1ccnc2cc(Cl)ccc12 (centres undefined) | inactive | –
32 | CC(=O)Nc1ccccc1 | inactive | –
33 | CC(=O)CC(=O)Nc1ccccc1 | inactive | –
34 | OCC(CO)(CBr)CBr | inactive | –
35 | CCCCCCCCC/C=C/CC1CC(=O)OC1=O (centres undefined) | inactive | –
36 | CC[C@H](C)C(=O)O[C@H]1C[C@@H](C)C=C2C=C[C@H](C)[C@H](CC[C@@H]3C[C@@H](O)CC(=O)O3)[C@H]21 | inactive | –
37 | O=[N+]([O-])c1ccc(/C=C/c2ccc([N+](=O)[O-])cc2S(=O)(=O)O)c(S(=O)(=O)O)c1 | inactive | –
38 | CC1=CC(=O)NS(=O)(=O)O1 | inactive | –
39 | C=C(C)C(=O)Nc1ccc(Cl)c(Cl)c1 | inactive | –
